# “And” between values parts separate entries of the source, which are not always exact repeats. Identical values can stand only once. Records with an inconclusive call do not appear. The source made the active and inactive calls. How the source made its calls: active means hit-call score of the fitted dose curve at least 0.9, where 1 is the maximum; inconclusive means response in the unintended direction; inactive means score below 0.9.
# What was measured:
# [1] = molecular target: human Serotonin, 5-Hydroxytryptamine Receptor 7 (5HT7), HTR7 (gene 3363) (UniProt P34969); experiment: NVS_GPCR_h5HT7: NovaScreen (NVS) G Protein-Coupled Receptor Assay for human Serotonin, 5-Hydroxytryptamine Receptor 7 (5HT7) (AID 2283255);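 further: hits reduce specific radioligand binding relative to DMSO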
# Procedure, shortened: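 Radioligand displacement on membranes from CHO cells expressing human 5HT7, 1 h incubation, filter-based scintillation counting. Primary screen used a single 25 uM concentration in duplicate; actives were followed up in concentration series.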
# [2] = molecular target: human Adenosine A1 Receptor (AdoRA1), ADORA1 (gene 134) (UniProt P30542); experiment: NVS_GPCR_hAdoRA1: NovaScreen (NVS) G Protein-Coupled Receptor Assay for human Adenosine A1 Receptor (AdoRA1) (AID 2283254)
# Procedure, shortened: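 Hum. cortical membranes + radioligand, cmpd 1 h; filtration, scintillation count. Readout = decrease vs DMSO. Primary 25 uM dup; hits → conc. series.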
# [3] = molecular target: human Dopamine Receptor D2 (DRD2), DRD2 (gene 1813) (UniProt P14416); experiment: NVS_GPCR_hDRD2s: NovaScreen (NVS) G Protein-Coupled Receptor Assay for human Dopamine Receptor D2 (DRD2) (AID 2283266)
# Procedure, shortened: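 Radioligand displacement used human DRD2 membranes extracted from CHO cells and was read by filter-based scintillation counting after 1.5 hours. Primary screening was in duplicate at 25 uM. Loss of signal versus DMSO was fitted, with concentration series in follow-up.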
# [4] = molecular target: human Histamine 1 Receptor (H1), HRH1 (gene 3269) (UniProt P35367); experiment: NVS_GPCR_hH1: NovaScreen (NVS) G Protein-Coupled Receptor Assay for human Histamine 1 Receptor (H1) (AID 2283268)
# Procedure, shortened: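 Cell-free radioligand displacement at human H1 receptor, 1 h, filter scintillation counting; primary screen 25 uM in duplicate, hits in concentration series; loss of binding fitted vs DMSO.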
# [5] = molecular target: human Serotonin, 5-Hydroxytryptamine Receptor 5A (5HT5A), HTR5A (gene 3361) (UniProt P47898); experiment: NVS_GPCR_h5HT5A: NovaScreen (NVS) G Protein-Coupled Receptor Assay for human Serotonin, 5-Hydroxytryptamine Receptor 5A (5HT5A) (AID 2283251)
# Procedure, shortened: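 Cell-free radioligand displacement binding on HEK293-derived membrane protein, 1 h incubation, filter-based scintillation counting. Primary screen in duplicate at 25 uM, actives followed in concentration series; loss of signal fitted versus DMSO.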
# [6] = molecular target: human Adenosine A2a Receptor (AdoRA2a), ADORA2A (gene 135) (UniProt P29274); experiment: NVS_GPCR_hAdoRA2a: NovaScreen (NVS) G Protein-Coupled Receptor Assay for human Adenosine A2a Receptor (AdoRA2a) (AID 2283256)
# Procedure, shortened: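 Radioligand displacement on HEK293-derived membrane protein, cell-free; filter-based scintillation counting 1.5 hours after dosing, loss of signal vs DMSO. Single-point duplicate screen at 25 uM, actives retested in concentration series.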
# [7] = molecular target: human Adrenergic, Alpha 2c Receptor (Adra2C), ADRA2C (gene 152) (UniProt P18825); experiment: NVS_GPCR_hAdra2C: NovaScreen (NVS) G Protein-Coupled Receptor Assay for human Adrenergic, Alpha 2c Receptor (Adra2C) (AID 2283259)
# Procedure, shortened: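 Radioligand binding on Sf9-expressed receptor membranes, 1 h after chemical dosing, filter-based scintillation read-out. Loss of binding fitted positively versus DMSO; primary duplicate screen at 25 uM, actives retested in concentration series.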
# [8] = molecular target: human Serotonin, 5-Hydroxytryptamine Receptor 6 (5HT6), HTR6 (gene 3362) (UniProt P50406); experiment: NVS_GPCR_h5HT6: NovaScreen (NVS) G Protein-Coupled Receptor Assay for human Serotonin, 5-Hydroxytryptamine Receptor 6 (5HT6) (AID 2283253)
# Procedure, shortened: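 Radioligand binding to 5HT6 in HEK293-derived membranes, cell-free, 1 h after dosing; bound ligand measured by filter-based scintillation counting. Primary screen in duplicate at 25 uM; actives retested in concentration series.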
# [9] = molecular target: human Adrenergic, Beta 1 Receptor (Adrb1), ADRB1 (gene 153) (UniProt P08588); experiment: NVS_GPCR_hAdrb1: NovaScreen (NVS) G Protein-Coupled Receptor Assay for human Adrenergic, Beta 1 Receptor (Adrb1) (AID 2283258)
# Procedure, shortened: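 Cell-free radioligand displacement on receptor from human neuroepithelioma cells; 2 h after dosing, filter-based scintillation counting. Primary screen in duplicate at 25 uM, actives retested in concentration series; loss of signal vs DMSO baseline.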
# [10] = molecular target: Beta-2 adrenergic receptor (Homo sapiens) (UniProt P07550); experiment: NVS_GPCR_hAdrb2: NovaScreen (NVS) G Protein-Coupled Receptor Assay for human Adrenergic, Beta 2 Receptor (Adrb2) (AID 2283261)
# Procedure, shortened: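 Filter-based radioligand binding using receptor prepared from CHO cells, 1 h incubation, scintillation counting. Primary screen in duplicate at 25 uM, actives retested in concentration series; loss of binding relative to DMSO.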
# [11] = molecular target: D(1A) dopamine receptor (Homo sapiens) (UniProt P21728); experiment: NVS_GPCR_hDRD1: NovaScreen (NVS) G Protein-Coupled Receptor Assay for human Dopamine Receptor D1 (DRD1) (AID 2283269)
# Procedure, shortened: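 HEK293-derived receptor preparation; radioligand competitive displacement; 1 h; filtration + scintillation counting. DMSO = negative control/baseline. Primary: 25 uM, duplicate; secondary: concentration–response for actives.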
# [12] = molecular target: Muscarinic acetylcholine receptor M1 (Homo sapiens) (UniProt P11229); experiment: NVS_GPCR_hM1: NovaScreen (NVS) G Protein-Coupled Receptor Assay for human Muscarinic, M1 Receptor (AID 2283270)
# Procedure, shortened: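 Cell-free radioligand displacement using membrane protein extracted from CHO cells, read by filter-based scintillation counting 1 h after dosing. Loss of bound signal fitted versus DMSO; primary screen single concentration 25 uM in duplicate, actives followed by concentration series.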
# [13] = molecular target: human Leukotriene B4 Receptor 1 (LTB4-BLT1), LTB4R (gene 1241) (UniProt Q15722); experiment: NVS_GPCR_hLTB4_BLT1: NovaScreen (NVS) G Protein-Coupled Receptor Assay for human Leukotriene B4 Receptor 1 (LTB4-BLT1) (AID 2283271)
# Procedure, shortened: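 Radioligand displacement binding on receptor extracted from human neutrophils, cell-free, 1 h after dosing; filter-based scintillation counting. Primary screen in duplicate at 25 uM, actives retested in concentration-response up to 50 uM; loss of signal versus DMSO.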
# [14] = molecular target: guinea pig Opioid, Kappa 1 Receptor (OpiateK), OPRK1 (gene 100135587) (UniProt P41144); experiment: NVS_GPCR_gOpiateK: NovaScreen (NVS) G Protein-Coupled Receptor Assay for guinea pig Opioid, Kappa 1 Receptor (OpiateK) (AID 2283252);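 further: radioligand displacement from kappa opioid receptor in guinea pig cerebellar membranes; active means reduced radioligand binding relative to DMSO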
# Procedure, shortened: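 Guinea pig cerebellar membranes were incubated with a radioligand for 2 h after compound addition; bound radioactivity was read by filter-based scintillation counting. Loss of specific binding relative to DMSO baseline defined activity; primary screen at 25 uM in duplicate.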
# [15] = molecular target: human Adrenergic, Alpha 2A Receptor (Adra2A), ADRA2A (gene 150) (UniProt P08913); experiment: NVS_GPCR_hAdra2A: NovaScreen (NVS) G Protein-Coupled Receptor Assay for human Adrenergic, Alpha 2A Receptor (Adra2A) (AID 2283257)
# Procedure, shortened: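 Radioligand filter-binding was run on HT29-derived membranes, cell-free, read by scintillation counting 1 h after dosing. Primary screening was in duplicate at 25 uM, with concentration series in follow-up. Loss of signal versus DMSO indicates displacement.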
# [16] = molecular target: Type-1 angiotensin II receptor (Homo sapiens) (UniProt P30556); experiment: NVS_GPCR_hAT1: NovaScreen (NVS) G Protein-Coupled Receptor Assay for human Angiotensin II receptor type 1 (AT1) (AID 2283263)
# Procedure, shortened: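 Membranes from KAN-TS cells; radioligand competitive displacement, 3 h, filtration and scintillation counting. Single-point duplicate screen at 25 uM, then concentration-response up to 50 uM for hits; loss of signal fitted versus DMSO.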
# Muscarinic acetylcholine receptor M1 (Homo sapiens), sequence (P11229 whole entry, looked up): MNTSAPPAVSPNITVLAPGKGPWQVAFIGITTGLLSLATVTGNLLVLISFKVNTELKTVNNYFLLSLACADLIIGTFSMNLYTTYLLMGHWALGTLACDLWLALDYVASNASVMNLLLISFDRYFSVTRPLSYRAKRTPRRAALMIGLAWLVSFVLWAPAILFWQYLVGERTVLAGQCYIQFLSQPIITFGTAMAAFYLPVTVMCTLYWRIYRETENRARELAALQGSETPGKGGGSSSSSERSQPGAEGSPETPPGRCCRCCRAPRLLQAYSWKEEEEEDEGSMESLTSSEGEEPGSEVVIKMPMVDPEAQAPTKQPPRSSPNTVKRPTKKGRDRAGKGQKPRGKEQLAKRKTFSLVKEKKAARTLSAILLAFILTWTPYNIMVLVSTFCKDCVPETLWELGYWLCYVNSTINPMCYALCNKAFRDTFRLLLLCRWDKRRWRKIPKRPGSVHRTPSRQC
# human Serotonin, 5-Hydroxytryptamine Receptor 5A (5HT5A), HTR5A (gene 3361), sequence (P47898 whole entry, looked up): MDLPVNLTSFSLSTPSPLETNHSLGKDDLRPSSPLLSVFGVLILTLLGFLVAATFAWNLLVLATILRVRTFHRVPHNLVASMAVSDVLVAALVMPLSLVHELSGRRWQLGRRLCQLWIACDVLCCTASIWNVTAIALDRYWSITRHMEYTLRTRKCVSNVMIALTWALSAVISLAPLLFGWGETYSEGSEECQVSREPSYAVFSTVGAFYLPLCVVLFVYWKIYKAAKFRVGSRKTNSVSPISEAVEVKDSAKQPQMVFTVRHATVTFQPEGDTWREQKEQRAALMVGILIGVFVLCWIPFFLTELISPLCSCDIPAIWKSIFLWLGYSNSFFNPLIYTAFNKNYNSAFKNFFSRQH
# human Adrenergic, Alpha 2c Receptor (Adra2C), ADRA2C (gene 152), sequence (P18825 whole entry, looked up): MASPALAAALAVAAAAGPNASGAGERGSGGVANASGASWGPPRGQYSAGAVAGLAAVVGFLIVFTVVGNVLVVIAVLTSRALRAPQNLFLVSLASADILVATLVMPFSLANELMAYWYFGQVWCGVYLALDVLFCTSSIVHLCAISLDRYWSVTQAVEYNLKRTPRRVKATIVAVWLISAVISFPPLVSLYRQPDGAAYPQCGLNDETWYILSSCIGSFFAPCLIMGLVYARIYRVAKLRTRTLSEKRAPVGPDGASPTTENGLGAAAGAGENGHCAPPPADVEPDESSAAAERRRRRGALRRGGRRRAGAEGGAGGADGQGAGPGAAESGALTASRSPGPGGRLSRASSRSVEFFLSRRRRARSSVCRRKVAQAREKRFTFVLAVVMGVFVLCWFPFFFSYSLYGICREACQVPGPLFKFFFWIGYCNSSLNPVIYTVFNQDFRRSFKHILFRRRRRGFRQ
# human Serotonin, 5-Hydroxytryptamine Receptor 7 (5HT7), HTR7 (gene 3363), sequence (P34969 whole entry, looked up): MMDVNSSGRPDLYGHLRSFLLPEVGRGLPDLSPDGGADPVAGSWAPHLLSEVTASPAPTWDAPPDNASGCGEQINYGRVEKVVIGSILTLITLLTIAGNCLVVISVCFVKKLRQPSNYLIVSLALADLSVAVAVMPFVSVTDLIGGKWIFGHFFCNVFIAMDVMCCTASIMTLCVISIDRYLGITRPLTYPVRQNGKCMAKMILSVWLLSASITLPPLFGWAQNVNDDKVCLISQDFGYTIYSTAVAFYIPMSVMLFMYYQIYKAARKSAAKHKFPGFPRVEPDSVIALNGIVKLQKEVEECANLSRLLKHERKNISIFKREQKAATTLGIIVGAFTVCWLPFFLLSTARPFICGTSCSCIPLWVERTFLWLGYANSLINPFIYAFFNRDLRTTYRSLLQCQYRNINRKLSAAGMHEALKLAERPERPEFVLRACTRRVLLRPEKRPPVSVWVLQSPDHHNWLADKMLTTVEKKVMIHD
# Beta-2 adrenergic receptor (Homo sapiens), sequence (P07550 whole entry, looked up): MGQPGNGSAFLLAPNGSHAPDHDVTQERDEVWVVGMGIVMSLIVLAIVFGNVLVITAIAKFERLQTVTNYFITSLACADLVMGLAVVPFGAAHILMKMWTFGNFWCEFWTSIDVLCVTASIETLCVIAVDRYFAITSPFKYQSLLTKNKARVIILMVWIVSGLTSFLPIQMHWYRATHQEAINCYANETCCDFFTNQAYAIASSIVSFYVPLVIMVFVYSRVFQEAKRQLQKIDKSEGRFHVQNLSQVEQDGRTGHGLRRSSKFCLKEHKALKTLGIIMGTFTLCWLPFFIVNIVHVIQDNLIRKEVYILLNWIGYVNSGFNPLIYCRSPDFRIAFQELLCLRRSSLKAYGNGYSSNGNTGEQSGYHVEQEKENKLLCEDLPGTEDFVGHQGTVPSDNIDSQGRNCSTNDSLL
# human Adenosine A1 Receptor (AdoRA1), ADORA1 (gene 134), sequence (P30542 whole entry, looked up): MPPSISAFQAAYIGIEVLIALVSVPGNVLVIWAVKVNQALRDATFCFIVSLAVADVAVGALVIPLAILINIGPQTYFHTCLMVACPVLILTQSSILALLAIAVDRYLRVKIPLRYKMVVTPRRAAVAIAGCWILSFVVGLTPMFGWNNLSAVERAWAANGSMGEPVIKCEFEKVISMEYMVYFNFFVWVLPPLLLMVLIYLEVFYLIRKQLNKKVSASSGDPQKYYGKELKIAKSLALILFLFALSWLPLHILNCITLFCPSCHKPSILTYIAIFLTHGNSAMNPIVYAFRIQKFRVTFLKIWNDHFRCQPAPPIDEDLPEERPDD
# D(1A) dopamine receptor (Homo sapiens), sequence (P21728 whole entry, looked up): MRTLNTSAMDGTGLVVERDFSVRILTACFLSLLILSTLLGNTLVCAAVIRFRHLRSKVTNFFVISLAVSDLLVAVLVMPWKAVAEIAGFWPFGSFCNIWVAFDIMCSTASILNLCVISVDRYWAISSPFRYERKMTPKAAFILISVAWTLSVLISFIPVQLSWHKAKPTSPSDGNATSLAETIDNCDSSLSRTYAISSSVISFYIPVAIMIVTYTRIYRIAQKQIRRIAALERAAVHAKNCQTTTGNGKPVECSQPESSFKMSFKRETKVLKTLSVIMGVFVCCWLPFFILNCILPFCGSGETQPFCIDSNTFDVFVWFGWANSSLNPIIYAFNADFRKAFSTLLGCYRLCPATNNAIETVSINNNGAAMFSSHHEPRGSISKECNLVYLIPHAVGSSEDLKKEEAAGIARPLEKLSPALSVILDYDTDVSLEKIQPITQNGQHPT
# human Adrenergic, Alpha 2A Receptor (Adra2A), ADRA2A (gene 150), sequence (P08913 whole entry, looked up): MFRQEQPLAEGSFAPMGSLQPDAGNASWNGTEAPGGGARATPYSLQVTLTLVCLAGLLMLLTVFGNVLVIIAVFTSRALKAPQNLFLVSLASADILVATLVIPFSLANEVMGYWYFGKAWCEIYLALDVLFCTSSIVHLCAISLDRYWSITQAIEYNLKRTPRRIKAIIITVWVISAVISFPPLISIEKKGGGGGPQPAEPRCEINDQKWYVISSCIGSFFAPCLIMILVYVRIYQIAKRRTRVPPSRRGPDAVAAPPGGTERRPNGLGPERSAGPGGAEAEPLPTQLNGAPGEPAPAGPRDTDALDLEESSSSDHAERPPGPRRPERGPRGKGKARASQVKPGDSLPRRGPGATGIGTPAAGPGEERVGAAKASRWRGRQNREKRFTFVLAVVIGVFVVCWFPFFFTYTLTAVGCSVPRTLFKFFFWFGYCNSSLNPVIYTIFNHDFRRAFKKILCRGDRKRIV
# human Leukotriene B4 Receptor 1 (LTB4-BLT1), LTB4R (gene 1241), sequence (Q15722 whole entry, looked up): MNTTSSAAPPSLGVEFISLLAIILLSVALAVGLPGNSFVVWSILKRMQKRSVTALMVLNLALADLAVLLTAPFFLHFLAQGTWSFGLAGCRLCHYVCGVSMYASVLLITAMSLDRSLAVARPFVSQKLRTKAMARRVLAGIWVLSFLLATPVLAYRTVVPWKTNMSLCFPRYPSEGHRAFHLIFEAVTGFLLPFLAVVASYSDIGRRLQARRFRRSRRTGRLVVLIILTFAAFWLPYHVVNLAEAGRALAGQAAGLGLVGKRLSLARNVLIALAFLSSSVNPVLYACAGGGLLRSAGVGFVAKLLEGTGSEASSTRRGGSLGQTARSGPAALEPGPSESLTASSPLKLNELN
# guinea pig Opioid, Kappa 1 Receptor (OpiateK), OPRK1 (gene 100135587), sequence (P41144 whole entry, looked up): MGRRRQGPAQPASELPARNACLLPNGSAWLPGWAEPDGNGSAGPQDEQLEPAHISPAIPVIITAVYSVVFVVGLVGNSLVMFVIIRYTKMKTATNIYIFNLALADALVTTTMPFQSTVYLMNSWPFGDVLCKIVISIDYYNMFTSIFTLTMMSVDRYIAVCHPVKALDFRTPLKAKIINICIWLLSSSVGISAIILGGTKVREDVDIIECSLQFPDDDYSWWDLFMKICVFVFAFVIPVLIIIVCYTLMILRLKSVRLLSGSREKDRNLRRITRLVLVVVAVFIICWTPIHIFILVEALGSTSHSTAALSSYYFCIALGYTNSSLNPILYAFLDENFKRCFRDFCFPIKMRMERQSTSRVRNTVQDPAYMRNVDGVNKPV
# human Dopamine Receptor D2 (DRD2), DRD2 (gene 1813), sequence (P14416 whole entry, looked up): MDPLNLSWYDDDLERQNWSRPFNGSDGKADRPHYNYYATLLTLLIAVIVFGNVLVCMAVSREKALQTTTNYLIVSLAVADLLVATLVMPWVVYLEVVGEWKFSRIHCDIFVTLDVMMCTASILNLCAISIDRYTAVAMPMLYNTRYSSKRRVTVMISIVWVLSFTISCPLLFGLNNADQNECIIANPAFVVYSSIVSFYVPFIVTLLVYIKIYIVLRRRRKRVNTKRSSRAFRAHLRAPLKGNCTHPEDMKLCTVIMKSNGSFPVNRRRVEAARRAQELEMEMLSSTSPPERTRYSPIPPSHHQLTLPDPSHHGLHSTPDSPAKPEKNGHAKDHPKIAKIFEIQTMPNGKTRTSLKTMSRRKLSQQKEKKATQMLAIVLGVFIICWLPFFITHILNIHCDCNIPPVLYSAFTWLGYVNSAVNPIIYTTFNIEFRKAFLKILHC
# Type-1 angiotensin II receptor (Homo sapiens), sequence (P30556 whole entry, looked up): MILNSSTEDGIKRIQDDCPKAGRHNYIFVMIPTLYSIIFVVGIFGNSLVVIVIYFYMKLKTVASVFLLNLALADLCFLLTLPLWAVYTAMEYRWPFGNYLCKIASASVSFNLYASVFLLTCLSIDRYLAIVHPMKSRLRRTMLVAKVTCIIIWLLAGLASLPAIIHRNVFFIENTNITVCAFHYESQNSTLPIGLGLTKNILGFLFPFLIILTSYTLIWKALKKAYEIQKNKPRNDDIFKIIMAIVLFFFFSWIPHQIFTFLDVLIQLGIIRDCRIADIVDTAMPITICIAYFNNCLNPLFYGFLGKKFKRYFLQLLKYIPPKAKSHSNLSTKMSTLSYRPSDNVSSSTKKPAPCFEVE
compound,measurement,setting,value
Cc1nn(C)c(Oc2ccccc2)c1C=NOCc1ccc(C(=O)OC(C)(C)C)cc1,AC50,[1],6.64 µM (active)
CCCCC(CC)COC(=O)c1ccccc1C(=O)O (configuration not stated),outcome,[2],inactive
S=C([S-])NCCNC(=S)[S-].[Mn+2],outcome,[3],inactive
same,outcome,[4],inactive
CCCCOC(=O)[C@@H](C)Oc1ccc(Oc2ccc(C(F)(F)F)cn2)cc1,outcome,[1],inactive
CCNc1nc(N)nc(Cl)n1,outcome,[5],inactive
same,AC50,[2],0.207 µM (active)
same,AC50,[6],9.05 µM (active)
same,outcome,[4],inactive
CCOC(=O)C(C)Oc1ccc(Oc2cnc3cc(Cl)ccc3n2)cc1 (configuration not stated),outcome,[5],inactive
same,outcome,[7],inactive
Oc1ccc(C(c2ccc(O)cc2)C(Cl)(Cl)Cl)cc1,AC50,[5],6.9 µM (active)
same,AC50,[8],0.18 µM (active)
same,outcome,[2],inactive
same,AC50,[1],6.91 µM (active)
same,outcome,[9],inactive
same,AC50,[7],6.88 µM (active)
same,outcome,[10],inactive
same,AC50,[3],25 µM (active)
same,AC50,[11],6.83 µM (active)
same,AC50,[12],6.79 µM (active)
same,outcome,[13],inactive
COC(=O)c1ccccc1S(=O)(=O)NC(=O)Nc1nc(OC(F)F)cc(OC(F)F)n1,outcome,[10],inactive
CC(=O)S[C@@H]1CC2=CC(=O)CC[C@]2(C)[C@H]2CC[C@@]3(C)[C@@H](CC[C@@]34CCC(=O)O4)[C@H]12,AC50,[14],13.2 µM (active)
C[C@]12CC[C@@H]3c4ccc(O)cc4C[C@@H](CCCCCCCCCS(=O)CCCC(F)(F)C(F)(F)F)[C@H]3[C@@H]1CC[C@@H]2O (some centres not stated),outcome,[5],inactive
C=CCOC(Cn1ccnc1)c1ccc(Cl)cc1Cl (configuration not stated),AC50,[14],12.2 µM (active)
same,AC50,[15],16.4 µM (active)
same,outcome,[10],inactive
same,AC50,[12],5.47 µM (active)
same,outcome,[13],inactive
N#CSCSc1nc2ccccc2s1,AC50,[15],4.68 µM (active)
same,AC50,[16],9.3 µM (active)
same,AC50,[11],14.8 µM (active) and 16.7 µM (active)
CCCCOC(=O)C(C)Oc1ccc(Oc2ccc(C(F)(F)F)cn2)cc1 (configuration not stated),AC50,[12],12.1 µM (active)
CCOC(=O)C(C)Oc1ccc(Oc2nc3ccc(Cl)cc3o2)cc1 (configuration not stated),outcome,[7],inactive
same,AC50,[12],17.2 µM (active)
COC(=O)CSc1cc(N=c2sc(=O)n3n2CCCC3)c(F)cc1Cl,outcome,[15],inactive

# Reference: PubChem BioAssay (EPA / NIEHS)
